# Values joined by “and” are separate entries in the source; they are usually repeats but may differ in a detail not shown here. Equal values may be shown once. A structure can be active in one record and inactive in another. Active and inactive are the calls of the source. Unless noted, no rule for the calls is given here.
# Legend:
# [1] = system: Wnt5a (protein binding on small-molecule microarray); test: Wnt5a binders on small-molecule microarray, primary screen, biophysical, 635/667 nm fluorescence (AID 1142); settings: 635 nm fluorescence, higher = more signal;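 also: fluorescence read at 667 nm with signal to noise per printed feature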
# [2] = cell viability in Huh7 cells, primary screen, cytotoxicity control for HCV replication inhibitor project, CellTiter-Glo luminescence, basal, 48 h (AID 1143); settings: Huh7 HCV replicon, higher = more signal, called active from +8 up or from −8 down;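 also: Huh7 hepatoma cells carrying a hepatitis C replication reporter with no stimulus; test concentration not given here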
# [3] = P. aeruginosa biofilm formation inhibitors, primary screen, PAO1 strain, BacTiter-Glo luminescence, LB-PBS (AID 1144); settings: 12 h, higher = more signal
# [4] = CREB reporter modulators without forskolin, primary screen, cell-based, PC12, CRE-LacZ reporter, unstimulated (AID 1145); settings: no forskolin, luminescence, 4.5 h, higher = more signal, called active from +8 up or from −8 down
# [5] = CREB reporter modulators under forskolin, primary screen, cell-based, PC12, CRE-LacZ reporter, forskolin-stimulated (AID 1146); settings: luminescence, 4.5 h, higher = more signal, called active from +8 up or from −8 down;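 also: PC12 cells with 6xCRE LacZ reporter stimulated by forskolin 10 µM; beta-galactosidase reporter signal reflecting CREB driven transcription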
# [6] = molecular target: Streptavidin (Streptomyces avidinii) (UniProt P22629); test: streptavidin binders on small-molecule microarray, primary screen, artefact control for SMM compound annotation, biophysical, 635/667 nm fluorescence (AID 1147); settings: streptavidin binding, higher = more signal;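 also: signal reflects streptavidin binding to arrayed compounds as a control protein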
# [7] = small-molecule binders of probe aInhba, primary screen, biochemical, small-molecule microarray, 635/667 nm fluorescence (AID 1148); settings: higher = more signal;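 also: score merges 667nm spot fluorescence with signal-to-noise for antibody binding to printed compounds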
# Torsin-1A (Homo sapiens) [8] = molecular target: Torsin-1A (Homo sapiens) (UniProt O14656); test: torsin A binders from cell lysate, primary screen, small-molecule microarray, wild-type, 635/667 nm (AID 1149); settings: COS7 hTOR1A-WT lysate, 635 nm fluorescence, higher = more signal
# Torsin-1A (Homo sapiens) [9] = molecular target: Torsin-1A (Homo sapiens) (UniProt O14656); test: small-molecule binders of mutant TOR1A in lysate, primary screen, cell lysate, small-molecule microarray, COS7 lysate, 635/667 nm fluorescence (AID 1150); settings: COS7 hTOR1A mutant lysate, 635 nm fluorescence, higher = more signal;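 also: score pools 667 nm emission and signal to noise measuring lysate protein binding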
# [10] = system: Sonic hedgehog protein (Shh); test: small-molecule binders of Shh protein, primary screen, biochemical, small-molecule microarray, 635/667 nm fluorescence (AID 1151); settings: small-molecule microarray binding, 635 nm fluorescence; higher = more signal;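 also: Shh protein binding to compounds spotted on small-molecule microarray slides; score combines spot fluorescence intensity with signal-to-noise across triplicate slides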
# [11] = E. coli DRC41 culture turbidity changes, primary screen, E. coli filamentation inducer project, strain DRC41, OD650, 48 h (AID 1152);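 also: E. coli MC1000 strain DRC41 lacking acrAB efflux pump and sulA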; settings: E. coli DRC41 (acrAB sulA), higher = more signal, called active from +8 up or from −8 down
# [12] = small-molecule binders of probe aLefty1, primary screen, biochemical, small-molecule microarray, 635/667 nm fluorescence (AID 1153); settings: higher = more signal;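 also: score merges spot fluorescence with signal-to-noise ratio from the scanned slide images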
# [13] = PSAC antagonists in infected red cells, primary screen, cell-based, P. falciparum Indochina, OD700, 1 h (AID 1154); settings: P. falciparum Indochina infected RBC osmotic lysis, higher = more signal, called active from +8 up or from −8 down
# [14] = PSAC antagonists in infected red cells, primary screen, cell-based, P. falciparum Indochina, OD700, 2 h (AID 1155);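 also: lysis reports solute entry through the parasite surface anion channel PSAC; channel blockers reduce lysis of infected cells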; settings: P. falciparum Indochina infected erythrocytes, osmotic lysis OD700; higher = more signal, called active from +8 up or from −8 down
# [15] = osmotic lysis modulators in infected erythrocytes, primary screen, PSAC antagonist project, cell-based, P. falciparum Indochina, OD700, 3 h (AID 1156); settings: higher = more signal, called active from +8 up or from −8 down
# [16] = PSAC antagonists in infected red cells, primary screen, cell-based, P. falciparum Indochina, OD700, 18 h (AID 1157); settings: P. falciparum Indochina infected erythrocytes, osmotic lysis OD700, 18 h; higher = more signal, called active from +8 up or from −8 down
# [17] = modulators of S6 phosphorylation in cells, primary screen, cell-based, A549, cytoblot, luminescence, serum-stimulated (AID 1158); settings: A549 phospho-S6 cytoblot, 5 h, higher = more signal;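 also: serum-stimulated A549 lung adenocarcinoma cells; signal is phosphorylated S6 detected by cytoblot immunostaining with HRP secondary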
# [18] = molecular target: NADPH oxidase 2 (Homo sapiens) (UniProt P04839); test: NOX2-dependent H2O2 signal modulators, primary screen, NOX inhibitor project, cell-based, HEK293-NOX2, PMA-stimulated, Amplex Red fluorescence (AID 1159); settings: 45 min, higher = more signal, called active from +8 up or from −8 down; also: test concentration not given here
# [19] = molecular target: NADPH oxidase 4 (Homo sapiens) (UniProt Q9NPH5); test: NOX4-dependent H2O2 signal modulators, primary screen, NOX inhibitor project, cell-based, HEK293-NOX4, tetracycline-induced, Amplex Red fluorescence (AID 1160); settings: 45 min, higher = more signal, called active from +8 up or from −8 down
# [20] = molecular target: NADPH oxidase 5 (Homo sapiens) (UniProt Q96PH1); test: NOX5-dependent H2O2 signal modulators, primary screen, NOX inhibitor project, cell-based, HEK293-NOX5, Amplex Red fluorescence (AID 1161); settings: HEK293-NOX5, ionomycin, 45 min, higher = more signal
# NADPH oxidase 5 (Homo sapiens), sequence (Q96PH1 whole entry, looked up): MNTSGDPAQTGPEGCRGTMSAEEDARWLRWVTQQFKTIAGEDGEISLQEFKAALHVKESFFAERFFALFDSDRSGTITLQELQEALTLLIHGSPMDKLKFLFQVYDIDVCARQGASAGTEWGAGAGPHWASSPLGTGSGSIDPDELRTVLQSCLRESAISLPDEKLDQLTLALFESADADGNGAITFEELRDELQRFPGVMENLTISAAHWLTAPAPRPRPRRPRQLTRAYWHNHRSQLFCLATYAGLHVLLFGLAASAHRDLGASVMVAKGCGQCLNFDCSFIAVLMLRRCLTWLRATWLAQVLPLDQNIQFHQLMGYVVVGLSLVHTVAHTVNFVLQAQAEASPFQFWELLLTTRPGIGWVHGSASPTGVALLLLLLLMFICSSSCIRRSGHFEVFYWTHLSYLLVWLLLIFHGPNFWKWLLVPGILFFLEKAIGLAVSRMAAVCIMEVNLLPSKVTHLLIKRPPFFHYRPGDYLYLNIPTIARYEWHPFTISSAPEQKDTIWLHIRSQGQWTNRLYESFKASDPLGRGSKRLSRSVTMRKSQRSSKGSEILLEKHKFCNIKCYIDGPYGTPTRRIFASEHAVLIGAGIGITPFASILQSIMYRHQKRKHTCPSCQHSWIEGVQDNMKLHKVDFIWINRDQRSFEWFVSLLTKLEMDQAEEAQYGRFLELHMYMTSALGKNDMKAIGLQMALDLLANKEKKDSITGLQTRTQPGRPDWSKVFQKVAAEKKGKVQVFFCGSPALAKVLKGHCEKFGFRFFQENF
# NADPH oxidase 2 (Homo sapiens), sequence (P04839 whole entry, looked up): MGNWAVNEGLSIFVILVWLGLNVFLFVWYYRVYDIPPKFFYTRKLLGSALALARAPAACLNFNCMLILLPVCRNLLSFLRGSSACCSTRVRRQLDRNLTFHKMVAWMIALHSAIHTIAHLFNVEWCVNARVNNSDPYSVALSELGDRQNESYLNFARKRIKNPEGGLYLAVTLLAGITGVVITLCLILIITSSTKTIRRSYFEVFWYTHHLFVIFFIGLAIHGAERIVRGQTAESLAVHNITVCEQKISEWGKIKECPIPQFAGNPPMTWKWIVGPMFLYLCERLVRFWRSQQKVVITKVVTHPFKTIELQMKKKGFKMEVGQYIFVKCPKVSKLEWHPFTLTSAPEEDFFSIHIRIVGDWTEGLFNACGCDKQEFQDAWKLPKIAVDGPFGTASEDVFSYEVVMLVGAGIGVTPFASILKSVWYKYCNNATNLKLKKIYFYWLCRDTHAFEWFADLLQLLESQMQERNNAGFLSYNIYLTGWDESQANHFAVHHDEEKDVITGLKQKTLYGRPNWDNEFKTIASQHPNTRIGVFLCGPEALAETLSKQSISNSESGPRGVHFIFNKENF
# NADPH oxidase 4 (Homo sapiens), sequence (Q9NPH5 whole entry, looked up): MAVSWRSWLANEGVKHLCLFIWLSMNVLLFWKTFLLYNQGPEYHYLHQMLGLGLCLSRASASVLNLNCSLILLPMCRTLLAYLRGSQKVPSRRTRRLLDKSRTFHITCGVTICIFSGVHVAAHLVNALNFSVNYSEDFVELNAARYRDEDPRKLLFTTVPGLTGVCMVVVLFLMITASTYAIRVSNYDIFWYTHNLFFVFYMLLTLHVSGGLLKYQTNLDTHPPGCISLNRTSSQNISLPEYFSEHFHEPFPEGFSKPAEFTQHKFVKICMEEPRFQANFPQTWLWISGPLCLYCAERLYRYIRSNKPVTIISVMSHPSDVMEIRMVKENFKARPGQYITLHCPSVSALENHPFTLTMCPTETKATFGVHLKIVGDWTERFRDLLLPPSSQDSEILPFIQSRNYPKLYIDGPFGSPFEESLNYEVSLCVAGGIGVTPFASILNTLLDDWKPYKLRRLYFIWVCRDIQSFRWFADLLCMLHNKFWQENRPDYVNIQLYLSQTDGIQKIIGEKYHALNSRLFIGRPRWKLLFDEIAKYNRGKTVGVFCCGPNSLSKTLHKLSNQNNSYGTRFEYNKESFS
# Streptavidin (Streptomyces avidinii), sequence (P22629 whole entry, looked up): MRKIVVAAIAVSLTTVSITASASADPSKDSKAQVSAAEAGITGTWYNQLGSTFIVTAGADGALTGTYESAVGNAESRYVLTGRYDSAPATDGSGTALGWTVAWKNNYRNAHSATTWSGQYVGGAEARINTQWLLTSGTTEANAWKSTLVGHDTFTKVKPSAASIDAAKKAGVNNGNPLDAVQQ
# Torsin-1A (Homo sapiens), sequence (O14656 whole entry, looked up): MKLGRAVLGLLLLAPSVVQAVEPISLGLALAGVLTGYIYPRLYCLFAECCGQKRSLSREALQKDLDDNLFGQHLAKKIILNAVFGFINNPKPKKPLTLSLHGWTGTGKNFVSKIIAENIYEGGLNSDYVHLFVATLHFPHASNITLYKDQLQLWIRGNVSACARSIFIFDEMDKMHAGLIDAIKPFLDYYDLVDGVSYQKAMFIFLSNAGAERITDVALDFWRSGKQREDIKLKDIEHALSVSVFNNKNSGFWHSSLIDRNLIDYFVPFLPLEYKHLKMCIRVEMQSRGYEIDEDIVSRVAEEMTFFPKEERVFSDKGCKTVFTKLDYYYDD
SMILES,composite z-score [1],z-score [2],z-score [3],z-score [4],z-score [5],composite z-score [6],composite z-score [7],composite z-score (Torsin-1A (Homo sapiens) [8]),composite z-score (Torsin-1A (Homo sapiens) [9]),composite z-score [10],z-score [11],composite z-score [12],z-score [13],z-score [14],z-score [15],z-score [16],z-score [17],z-score [18],z-score [19],z-score [20]
C=CCN(CCCCC)C(=O)C(c1cccs1)N(CCOCCO)C(=O)/C=C\C(=O)O (stereo not given),-0.845 and -0.857,-0.103 (inactive) and -0.0586 (inactive),-1 (inactive) and -1.11 (inactive),-0.0778 (inactive) and -0.35 (inactive),0.941 (inactive) and -0.947 (inactive),-0.986 and -1.14,-0.312 and -0.204,-2.06 and -2.03,-1.74 and -2.07,-0.556 and -0.586,1.53 (inactive) and 1.77 (inactive),-1.26 and -0.239,1.03 (inactive) and 0.0763 (inactive),-1.53 (inactive) and -1.1 (inactive),-0.772 (inactive) and -1.06 (inactive),-1.88 (inactive) and -1.64 (inactive),1.27 and 0.842,-0.224 (inactive) and 0.208 (inactive),-0.617 (inactive) and -0.64 (inactive),-0.366 and 0.183
COC(=O)C1=C(C)N(Cc2ccccc2)[C@]23O[C@](C(=O)OC)(C(=O)N2[C@@H]1c1ccccc1)[C@@H](c1ccccc1)[C@@H]3C(=O)c1ccccc1,0.216 and 0.0881,-3.24 (inactive) and 0.14 (inactive),-0.137 (inactive),0.751 (inactive) and 0.29 (inactive),-1.08 (inactive) and -0.186 (inactive),0.454 and 0.377,-0.0736 and -0.119,0.388 and 0.241,0.392 and 0.308,0.229 and 0.599,-1.1 (inactive) and 0.116 (inactive),-0.145 and -0.193,1.17 (inactive) and 0.647 (inactive),-0.645 (inactive) and 0.238 (inactive),0.372 (inactive) and 0.467 (inactive),-1.38 (inactive) and 0.0752 (inactive),1.39 and 0.0227,2.38 (inactive) and 0.648 (inactive),0.856 (inactive) and 0.876 (inactive),2.66 and 1.46
COC(=O)[C@@]1(Cc2ccccc2)[C@H]2c3cc(C(=O)N(C)C)n(Cc4ccc(C)c(F)c4F)c3C[C@H]2CN1C(=O)c1ccccc1,0.0409 and 1.51,-4.98 (inactive) and -3.53 (inactive),-0.796 (inactive) and 0.655 (inactive),31.5 (active) and 0.972 (inactive),202 (active) and 0.38 (inactive),0.367 and 1.93,0.122 and 0.787,0.399 and 0.7,0.272 and 0.365,-0.678 and -0.165,-1.18 (inactive) and -1.91 (inactive),0.476 and 0.712,2.54 (inactive) and 4.12 (inactive),-0.6 (inactive) and 1.2 (inactive),0.425 (inactive) and 0.306 (inactive),-1.34 (inactive) and 1.21 (inactive),1.16 and 0.782,-3.14 (inactive) and 0.452 (inactive),-4.83 (inactive) and -1.66 (inactive),-5.5 and -1.88
C=CCN(CCCCC)C(=O)C1N(CCOCCO)C(=O)C2C(C(=O)O)C3C=CC21O3 (stereo not given),-1.49 and -0.76,0.41 (inactive) and -0.417 (inactive),1.73 (inactive) and 1.24 (inactive),0.866 (inactive) and 0.601 (inactive),0.17 (inactive) and -0.469 (inactive),-1.6 and -1.66,-0.278 and -0.3,-2.98 and -2.79,-0.411 and -1.26,-1.44 and -0.292,-0.657 (inactive) and -0.678 (inactive),-0.0518 and -0.0061,-0.326 (inactive) and 0.243 (inactive),-0.438 (inactive) and -0.392 (inactive),-0.661 (inactive) and -0.448 (inactive),0.0613 (inactive) and -0.159 (inactive),-0.192 and 0.359,0.347 (inactive) and 0.481 (inactive),-1.7 (inactive) and -1.87 (inactive),0.569 and 0.0493
C=CCN(C(=O)C1N(CCCCCCO)C(=O)C2C(C(=O)O)C3C=CC21O3)C(C)(C)C (stereo not given),-1.54 and -1.09,0.317 (inactive) and 0.148 (inactive),1.99 (inactive) and 1.42 (inactive),0.992 (inactive) and -0.216 (inactive),0.129 (inactive) and 0.453 (inactive),-1.47 and -1.01,-0.251 and -0.278,-3.52 and -3.83,-3.07 and -2.82,-1.68 and -1.49,-0.32 (inactive) and -0.471 (inactive),-0.0573 and 0.0451,0.203 (inactive) and 0.288 (inactive),0.357 (inactive) and -0.387 (inactive),-0.395 (inactive) and -0.274 (inactive),-0.28 (inactive) and -0.404 (inactive),0.473 and -0.117,0.93 (inactive) and 0.763 (inactive),-0.0347 (inactive) and 0.143 (inactive),0.588 and 1.41
CO[C@H]1COC(=O)[C@H](C)NC(=O)CC=C[C@@H](C)[C@H](OC)COC(=O)CC=C[C@@H]1C,0.155,0.0447 (inactive),-0.506 (inactive),1.51 (inactive),-0.41 (inactive),0.14,-0.237,1.85,1.81,1.62,0.343 (inactive),-0.149,-0.0029 (inactive),0.147 (inactive),0.597 (inactive),-0.0165 (inactive),-0.248,1.45 (inactive),-1.65 (inactive),-0.796
